Source: PubChem BioAssay
Compounds with a hit are over-represented: about 3.1% of the library has one in this group of screens.
Nrf2 ARE act – activates Nrf2 signaling; AREc32 ARE-luciferase reporter (MCF7-derived line), luminescence, 24 h; AID 624171; 0.31% of 410,000 active; Potency, µM (series often up to 46.1 µM), without a hit: at the highest dose activation, hits mostly activators; further: potency means the concentration at half of the fitted maximal effect; % of control where 0% means no effect; nearly all actives have a fitted effect of over 65% in size
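Cells of the AREc32 ARE-luciferase line are plated in OPTI-MEM containing 5% FBS and left overnight at 37 deg C. Compounds are pinned in, incubation continues 24 hr, and firefly luciferase signal is then measured.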
ELG1 repair inh – inhibitors of ELG1-dependent DNA repair in HEK293T cells; HEK293T ELG1-luciferase reporter, luminescence, 16 h; DNA damage induced by 5-fluorouridine; Potency, µM (highest dose often 46.1 µM), for inactives: at the top dose activity change, negative = inhibition, actives largely listed as inhibitors; 2.3% of 330,000 active; AID 504467; further: potency means the concentration at half of the fitted maximal effect; on the % scale 0 is the no-effect control and ±100 the full control effect; nearly all actives have a fitted effect of over 55% in size
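DMSO vehicle served as the neutral condition. Each well held 2,000 cells given 5-fluorouridine plus compound; after 16 hr at 37 °C/5% CO2, ONE-Glo was added and luciferase measured 30 min later.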
IL2 activator – IL-2 activation. IL-2 activation reporter assay, cell-based qHTS; stimulated with anti-CD3/CD4/CD28 beads; in transgenic mouse T cells. activation, % (series mostly up to about 46 µM). 0.065% of 360,000 active; in the data active means activation above about 50%; inconclusive means mostly about 30% to 49%; further: 0% is about no effect
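First, unstimulated transgenic mouse T cells were exposed to compound for 60 min. Next, anti-CD3/anti-CD4-coated beads with anti-CD28 were added. Finally, after 18 h at 37 degrees C, EGFP and DsRed were imaged.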
BRCA1 expr up – activators of BRCA1 expression; MCF7-BRCA1-FFLuc reporter, luminescence, 48 h; response scale: scaled: vehicle 0%, 10 µM genistein 100%; Potency, µM (series often up to 46.1 µM), for inactives: top-dose activation, most hits filed as activators; 1.1% of 380,000 active; AID 624202; further: potency means the concentration at half of the fitted maximal effect; nearly all actives have a fitted effect of over 80% in size
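MCF7-BRCA1-FFLuc, 2000 cells/well; 2 h attach, 37 °C/5% CO2; compound 48 h; luciferase substrate 15 min; luminescence end-point. Norm. to genistein 10 microM max activation and DMSO; concentration-response curves fitted.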
An asterisk follows results filed as active; ? = inconclusive; / = no result given. Unless noted, the call rests on the fitted dose curve; in most records, active means well fitted curve in the direction sought with a large enough effect; inconclusive means small, poorly fitted or top-dose-only effect, or another doubt; inactive means no such curve, though single readings can be large; an effect the other way counts as inactive or inconclusive.

SMILES | Nrf2 ARE act | ELG1 repair inh | IL2 activator | BRCA1 expr up
COc1ccc(NC(=O)c2ccc3c(c2)CCN3S(=O)(=O)c2ccc(C)cc2)cc1Cl | 0% | / | / | /
COc1cccc(NC(=O)Nc2ccc3nsnc3c2)c1 | 0% | ? | -1 | 7.1µM*
CCCN(CCC)c1cc(C)nc2nc(-c3ccc(Cl)cc3)nn12 | -1% | / | / | 22%
CC(c1ccccn1)N(C)C(=O)c1ccc2nc(Cc3ccccc3F)oc2c1 (centres undefined) | 6% | ? | 0 | 11µM*
O=C(c1cccn1-c1nnc(N2CCCC2)s1)N1CCN(c2ccccc2)CC1 | -1% | / | / | /
O=c1oc2ccccc2cc1-c1nc(-c2cccs2)cs1 | 2.5µM* | ? | 1 | -48%
CC(C)(C)c1ccc(S(=O)(=O)c2cnc(SCC(=O)Nc3ccc4c(c3)OCCO4)[nH]c2=O)cc1 | 2% | / | / | /
Cc1cc(-c2ccccc2)nc(N/N=C/c2ccccc2)n1 | 0% | ? | -1 | 95%
O=C(Nc1nc(-c2ccccc2)cs1)c1ccc2c(=O)n3c(nc2c1)CCCCC3 | 1% | 3.7µM* | 0 | -84%
CN(C(=O)COC(=O)c1ccc([N+](=O)[O-])cc1N)c1ccccc1 | 3% | -8% | 77* | -6%
CCOCCCNC(=O)c1cc(=O)n(Cc2cccc(C)c2)c2ccccc12 | 0% | 16µM* | 1 | -64%
CC1CCCN(c2nc3ccsc3c(=O)s2)C1 (centres undefined) | 7% | ? | -3 | 13µM*
COc1ccc2[nH]c(=O)c(CN(Cc3ccc4c(c3)OCO4)C(C)=O)cc2c1 | 0% | -17% | 0 | -1%
Cn1c(=O)[nH]c2cc(-c3noc(-c4ccc(F)cc4)n3)ccc21 | 1% | / | / | /
O=C(Nc1cccc(Cl)c1)N1CCc2ccccc2C1 | 5% | ? | -1 | ?
CCS(=O)(=O)N1CCN(c2ccc(C(=O)NC34CC5CC(CC(C5)C3)C4)cc2[N+](=O)[O-])CC1 | -2% | 23µM* | -1 | -5%
CCN(CC)S(=O)(=O)c1cc(NC(=O)C(C)OC(=O)c2[nH]c(C)c(C(C)=O)c2C)ccc1C (centres undefined) | 6% | 10µM* | -5 | -80%
COCCn1c(SCc2nc3scc(-c4ccc(Cl)cc4)c3c(=O)[nH]2)nnc1-c1cccc(C)c1 | 0% | 23µM* | -1 | -69%
O=C(/C=C/c1ccc([N+](=O)[O-])s1)N1CCCC1 | ? | 15µM* | 0 | -83%
Cc1ccc(NC(=O)Cn2c(=O)n(-c3ccc(Cl)c(Cl)c3)c(=O)c3c(C)c(C)sc32)c(C)c1 | -1% | / | / | /
CCOC(=O)c1ccc(NC(=O)CN(C)S(=O)(=O)c2ccc(Br)s2)cc1 | 0% | 26µM* | -3 | -1%
N/C(=N\OC(=O)/C=C/c1ccccc1Cl)c1ccccn1 | 22% | ? | -3 | -18%
O=C(NCc1ccccc1)C(C1CC1)n1c(-c2cccs2)nc2ccccc21 (centres undefined) | / | / | 0 | /
CCCCOc1ccc(C2C(=O)N(C3CCCCC3)CC(=O)N2C2CCCCC2)cc1 (centres undefined) | 0% | / | / | /
Cc1ccc(NC(=O)c2cc(-c3ccccc3)nn2-c2ccccc2)cc1 | 1% | ? | -4 | -66%
SMILES | Nrf2 ARE act | ELG1 repair inh | IL2 activator | BRCA1 expr up
Cc1cc(C)cc(NC(=O)Cn2c(C(F)(F)F)nc3ccccc32)c1 | -1% | / | / | 8%
C[C@@H]1CN([C@H](C)CO)C(=O)c2cc(NC(=O)Nc3ccc(C(F)(F)F)cc3)ccc2O[C@H]1CN(C)Cc1ccc(Cl)c(Cl)c1 | -2% | ? | -1 | -1%
COc1ccccc1C(=O)COC(=O)c1ccc(N(C)C)cc1 | 5% | ? | -3 | 4µM*
CCCc1nc2ccc(NC(=O)NCCC(=O)OCC)cc2c(=O)n1Cc1cccc(Cl)c1 | 0% | ? | 1 | -49%
COc1cc(/C=C/c2cc(C(=O)O)c3ccccc3n2)ccc1OC(F)F | 0% | ? | 0 | 2.5µM*
COC(=O)c1[nH]c2ccccc2c1NC(=O)CN1CCC(C(N)=O)(N2CCCCC2)CC1 | 2% | 6.5µM* | -3 | 2%
Cc1ccccc1NC(=O)Cn1c(SCC(=O)Nc2ccc(F)cc2)nc2ccccc21 | 1% | / | / | /
